# Data: PubChem BioAssay AID463173 (ICCB-Longwood Screening Facility, Harvard Medical School, 2010)
# Screen size: about 52,000 compounds; about 4,300 (8.3%) were called active. This is one part of a sample in which actives are shown more often than they occur. No stated cut-off is given here; in the data, active means survival mostly below about 52% (no sharp cut-off); inactive means mostly above about 56%.
# Test system: DeltatarO mutant
# Experiment: S. aureus survival, RN4220 and DeltatarO strains – OD600, teichoic acid synthesis inhibitors, primary screen (AID 463173)
# Settings: S. aureus RN4220 wild type/DeltatarO growth, OD600, 18 h, active compounds read low, screened at 18.75 µg/mL (by protocol)
row,Compound,survival
1,COc1ccc(OC)c(CNC(=O)c2nn(C)c3c2CS(=O)(=O)c2ccccc2-3)c1,74% (inactive)
2,COc1ccc(CNC(=O)CCn2nc(C)c3c(C)n(-c4ccccc4)nc3c2=O)cc1OC,0% (active)
3,CCOc1ccc(CCNC(=O)c2cccc(-n3c(C)nc4cccnc43)c2)cc1,90% (inactive)
4,O=C(NCc1cccc(Cl)c1)c1cccn1-c1nnc(N2CCCC2)s1,37% (active)
5,CC(C)Cn1c(SCC(N)=O)nc2ccccc2c1=O,97% (inactive)
6,CC(=O)N1CCc2cc(Br)cc(S(=O)(=O)CCC(=O)Nc3ccc(C)cc3Cl)c21,47% (active)
7,O=S(=O)(c1ccc(-c2csc(=Nc3ccc(F)cc3)n2CCCCCCO)cc1)N1CCCC1,56% (inactive)
8,CC(=O)c1ccc(NC(=O)COCc2cc(-c3ccc(F)cc3)on2)cc1,102% (inactive)
9,CCC1CCCCN1CCCNC(=O)c1[nH]c2ccccc2c1Sc1ccc(Cl)cc1 (configuration not stated),-1% (active)
10,O=C(Nc1nnc(N2CCCCCC2)s1)Nc1ccccc1C(F)(F)F,80% (inactive)
11,O=C(CCC1N=C2c3ccccc3N=C(SCc3ccc(Cl)cc3)N2C1=O)N1CCN(c2ccccc2)CC1 (configuration not stated),91% (inactive)
12,Cc1ccccc1CN1CCCN(CC(=O)Nc2c(C)cccc2C)S1(=O)=O,93% (inactive)
13,C=C(C)CSc1nc2sc3c(c2c(=O)n1CCCC)CCCC3,-3% (active)
14,COc1ccc(OC)c(CNC(=O)c2ccccc2NC(=O)c2nsc3ccccc23)c1,92% (inactive)
15,Cc1cccc(C)c1OCc1nc2c3cnn(-c4cccc(F)c4)c3ncn2n1,78% (inactive)
16,CCC1CCCCN1CCCNC(=O)CN1C(=O)c2cccnc2Oc2ccc(C)cc21 (configuration not stated),78% (inactive)
17,Cc1cccc(S(=O)(=O)c2cn(Cc3ccc(F)cc3)c3cc(N4CCCCC4)c(F)cc3c2=O)c1,-2% (active)
18,CCOc1ccccc1CN(CCc1ccc2c(c1)OCO2)Cc1cccc(OC)c1OC,34% (active)
19,Cc1cccc(NS(=O)(=O)c2ccc3oc(=O)c4ncn(C)c4c3c2)c1C,109% (inactive)
20,CC(C)c1ccc(NC(=O)CCn2c(=O)c3cccn3c3ccccc32)cc1,57% (inactive)
21,COc1ccc(OCC(=O)OCc2cc(=O)n3nc(C4CC4)sc3n2)cc1,61% (inactive)
22,CCOc1ccc(C2C(C(=O)Nc3ccccc3)=C(C)Nc3nc(SCc4cc(C)ccc4C)nn32)cc1 (configuration not stated),123% (inactive)

row,Compound,survival
1,Cn1nnnc1SCCCNCc1ccccc1OCc1ccccc1F,72% (inactive)
2,COc1ccc(Nc2oc(/C=C/c3ccc(OC)c(OC)c3)nc2C#N)cc1,73% (inactive)
3,CCC(C)OC(=O)/C(C#N)=C/c1ccc(-c2ccc(Br)cc2)o1 (configuration not stated),43% (active)
4,COc1ccc(Cn2ccc3nc(C)c(C(=O)N4CCN(c5cccc(OC)c5)CC4)cc3c2=O)cc1,81% (inactive)
5,Cc1ccc(-c2nc3ccc(Cl)cn3c2Nc2ccccc2C)s1,107% (inactive)
6,O=C(Cc1cccs1)Nc1ccccc1,70% (inactive)
7,Cc1ccc(NC(=O)CSc2nc(C)c(Cc3ccccc3)c(=O)[nH]2)cc1C,84% (inactive)
8,CCOc1ccccc1CN(CCc1ccc2c(c1)OCO2)Cc1ccccn1,77% (inactive)
9,CN(C)c1ccc(CNC(=O)c2cnc3sc(N4CCCC4)nn3c2=O)cc1,67% (inactive)
10,Cc1cc(C)c2oc(-c3cccc(NC(=O)c4ccco4)c3)nc2c1,87% (inactive)
11,CCN(CC)CCCNC(=O)CN1N=C(c2ccccc2)CCC1=O,87% (inactive)
12,O=S(=O)(c1ccc2ccccc2c1)n1nc(-c2ccco2)nc1NCc1ccc(F)cc1,106% (inactive)
13,COc1ccc(C(=O)NCC(c2ccco2)S(=O)(=O)c2cccs2)cc1 (configuration not stated),100% (inactive)
14,COc1ccccc1CNC(=O)CCc1c(C)nc2cc(-c3ccc(Cl)cc3)nn2c1C,129% (inactive)
15,CCCn1c2ccccc2c2cnn(CC(=O)NCC3CCN(Cc4ccc(C)cc4)CC3)c(=O)c21,17% (active)
16,Cc1nc2nc(NCc3ccccc3Cl)[nH]n2c(=O)c1Cc1ccccc1,83% (inactive)
17,O=C(NCCCCc1ccccc1)c1nn(-c2ccccc2)nc1CO,58% (inactive)
18,Cc1cn2c(=O)c(S(=O)(=O)NCc3ccccc3Cl)c(C)nc2s1,66% (inactive)
19,CC(C)Oc1ccc(CNC(=O)Cc2ccc(NC(=O)N3CCSc4ncccc43)cc2)cc1,102% (inactive)
20,COc1ccc2nc(SCC(O)c3cccc(Br)c3)[nH]c2c1 (configuration not stated),76% (inactive)
21,CCN(Cc1nc(-c2ccc(OC)cc2)oc1C)S(=O)(=O)c1ccc(C)cc1,95% (inactive)
22,CC(C)CCNC(=O)CN1C(=O)c2cccnc2Oc2ccccc21,85% (inactive)

row,Compound,survival
1,CC(=O)c1c(C)n(-c2ccc(Cl)cc2)c2ccc(OC(=O)COc3ccccc3)cc12,63% (inactive)
2,O=C(Cn1nc(Cc2cccnc2)c2ccccc2c1=O)Nc1cccc(C(F)(F)F)c1,54% (inactive)
3,CCN(CC)S(=O)(=O)c1ccc2c(c1)N(CC(=O)Nc1cccc(C(C)=O)c1)C(=O)CO2,84% (inactive)
4,COc1ccc(Cl)cc1NC(=O)COC(=O)CC(C)(C)CC1=NS(=O)(=O)c2ccccc2N1,70% (inactive)
5,C#CCN1C(=O)C(O)(CC(=O)c2ccc(OC)c(OC)c2)c2cc(Br)ccc21 (configuration not stated),78% (inactive)
6,O=C(c1ccccc1Cl)N(Cc1ccco1)Cc1ccco1,60% (inactive)
7,CCC(=O)N1c2ccccc2C(C)(c2ccccc2)CC1(C)C (configuration not stated),-8% (active)
8,COC(=O)c1ccc(Cn2c(SCc3ccc(F)cc3)nc3ccncc32)cc1,54% (inactive)
9,O=C1NC(c2ccccc2)/C(=C(\O)c2ccccc2)C1=O (configuration not stated),70% (inactive)
10,COc1cccc2c1Oc1ncccc1N(c1ccc(C(=O)NCc3ccccc3Cl)s1)C2,91% (inactive)
11,COc1ccccc1C(=O)Nc1ccc(S(=O)(=O)Nc2nc(C)cc(C)n2)cc1,61% (inactive)
12,COc1ccc(S(=O)(=O)c2c(O)c(C)cc(NC(=O)c3ccccc3)c2C(C)C)cc1,80% (inactive)
13,Cc1nn2c(C)c(C(=O)N3CCN(c4ccccc4F)CC3)cnc2c1-c1ccc(F)cc1,88% (inactive)
14,COc1cc(C)ccc1OCCSc1nc2ccc(NC(=O)c3ccccc3F)cc2s1,99% (inactive)
15,CC1=C(C)CC(C(=O)Nc2ccc(NC(=O)NC3CCCCC3)cc2)C(C(=O)O)C1 (configuration not stated),81% (inactive)
16,COC(=O)c1sc(N)c(C#N)c1C,74% (inactive)
17,COc1ccc(CCNC(=O)c2cc3c(=O)n(C)c4ccccc4c3s2)cc1OC,65% (inactive)
18,Cc1ccccc1NC(=O)c1c(C)oc2ccc(O)c(CN3CCCC(C)C3)c12 (configuration not stated),108% (inactive)
19,CCOc1ccccc1NC(=O)C1CCCN(S(=O)(=O)c2c(C)[nH]c(=O)[nH]c2=O)C1 (configuration not stated),88% (inactive)
20,Cc1ccc(OCCSc2nc3ccccc3n2CC(=O)N2CCCCC2)cc1C,46% (active)
21,CCC1CN(C(=O)Nc2cc(C)ccc2OC)c2cc(Cl)ccc2O1 (configuration not stated),44% (active)
22,CCOc1ccc(NC(=O)CCc2c(C)nc3cc(-c4ccccc4OC)nn3c2C)cc1,53% (active)

row,Compound,survival
1,CCOc1ccccc1NC(=O)c1sc2nc3n(c(=O)c2c1C)CCCCC3,45% (inactive)
2,CCOc1ccc2nc(N3CCCC(C(=O)Nc4ccccc4CC)C3)sc2c1 (configuration not stated),95% (inactive)
3,CCc1ccc(C2Sc3ccccc3NC3=C2C(=O)c2ccccc23)cc1 (configuration not stated),104% (inactive)
4,COc1ccccc1NC(=O)C1=C(C)NC2=C(C(=O)CCC2)C1c1cc2c(cc1Br)OCO2 (configuration not stated),44% (active)
5,COc1ccc2[nH]c(=O)c(CN(C3CCCC3)S(=O)(=O)c3cccc4nsnc34)cc2c1,96% (inactive)
6,CCN(c1ccccc1)S(=O)(=O)c1nnc(NC(=O)C(C)(C)C)s1,49% (inactive)
7,Cc1ccc(NC(=O)c2ccc(NC(=O)N3CCSc4ncccc43)cc2)cc1Cl,109% (inactive)
8,COc1cccc(CCNC(=O)Cn2c(-c3cccs3)cc3ccccc32)c1,70% (inactive)
9,Cc1nn(-c2ccccc2)c2sc(C(=O)N/N=C/c3ccccc3)cc12,110% (inactive)
10,COc1ccc(C(=O)NCCn2cc(SC(C)c3ccccc3)c3ccccc32)cc1OC (configuration not stated),61% (inactive)
11,Cc1oc2ncn(C)c(=O)c2c1C(=O)N1CCN(c2ccc(Cl)cc2)CC1,61% (inactive)
12,CCc1cccc(NC(=O)c2nnn(Cc3ccc(SC)cc3)c2N)c1,59% (inactive)
13,COc1ccc(-c2coc3c2c(C)cc2oc(=O)c(CC(=O)O)c(C)c23)cc1,42% (active)
14,COc1ccc(S(=O)(=O)N2CCN(c3ccccc3F)CC2)cc1-c1noc(C)n1,59% (inactive)
15,Cc1cc(=O)n(Cc2ccc(Cl)cc2)c2c1c(C)nn2-c1ccccc1,126% (inactive)
16,COc1cccc(COC(=O)c2ccc(-c3nnn(Cc4cccc(OC)c4)n3)cc2)c1,67% (inactive)
17,COc1ccc(C2CC(=O)c3cc(-c4nc(-c5cccc([N+](=O)[O-])c5)cs4)c(=O)n(-c4ccc(OC)cc4)c3C2)cc1 (configuration not stated),57% (inactive)
18,CC(=O)c1cc2c(cc1N/C(=N/S(=O)(=O)c1ccc(Cl)cc1)c1ccc(F)cc1)OCO2,99% (inactive)
19,Cc1ccc(NC(=O)CSc2nc3ccccc3c(=O)n2CCC(=O)NC2CCCCC2)cc1C,86% (inactive)
20,Cc1cccc(Cn2nnc3c(=O)[nH]c(C4CCCN(C(=O)c5ccccc5Cl)C4)nc32)c1 (configuration not stated),71% (inactive)
21,CCCCN(CC)C(=O)c1ccc2c(c1)NC(=O)c1ccccc1S2,104% (inactive)
